A number with no mark means an inactive call. Results filed as inconclusive are left out. Calls of active or inactive are those of the source. Unless noted, calls come from the whole dose curve; as a rule, active = well fitted curve in the direction sought with a large enough effect; inconclusive = small, poorly fitted or top-dose-only effect, or another doubt; inactive = no such curve, though single readings can be large; an effect the other way counts as inactive or inconclusive.

Experiment [1] deals with Cytochrome P450 1A2 (Homo sapiens) (UniProt P05177). Briefly: p450-cyp1a2 (AID 410; calls by dose curve; note: potency is the fitted concentration of half-maximal effect). Summed up:
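Read-out is luminescence from luciferin produced by CYP1A2 demethylation of Luciferin-ME (100uM, at Km). Detection reagent stopped the 60 min NADPH-dependent reaction; signals were normalized to 57 uM furafylline.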

Experiment [2] addresses Glucocorticoid receptor (Homo sapiens) (UniProt P04150). Briefly: GR-GFP Redistribution (AID 450;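 active = compounds whose dose series gives a full or clear partial fitted curve of increased nuclear translocation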; note: potency is the fitted concentration of half-maximal effect).
Experiment [3] has the same target. Briefly: GR-EFC Redistribution (AID 451; calls by dose curve; note: potency is the fitted concentration of half-maximal effect). As to conditions: CHO-K1 GR-EFC translocation, beta-gal luminescence, 2 h. Summed up:
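Translocation of GR-ED fusion to nuclear EA restores b-gal, read by luminescence after 1 h room-temperature detection. Engineered CHO-K1 biosensor cells, 1,000/well, exposed 2 h at 37 C to titrations up to 46 uM final.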

The target in experiment [4] is Mitogen-activated protein kinase 10 (Mus musculus) (UniProt Q61831). The experiment is described as follows: JNK3 AlphaScreen Assay (AID 530; active = well fitted curve in either direction with a large enough effect, not every such curve was filed as active;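 note: kinase came from lysate of stimulated human HepG2 cells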; note: potency is the fitted concentration of half-maximal effect). Summed up:
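Kinase buffer: 20 mM Tris-HCl pH 7.6, 10 mM MgCl2, 1 mM DTT, 0.1 mM Na3VO4, 0.01% Tween-20; ATP 10 uM. Substrate biotin-GST-cJun(1-79), enzyme from activated HepG2 lysates. Detection by Ser73 phospho-antibody AlphaScreen.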
In general terms: Bead proximity is the source of the signal in Alpha formats.

Experiment [5] has as its target DNA dC->dU-editing enzyme APOBEC-3G (Homo sapiens) (UniProt Q9HC16). The experiment is described as follows: qHTS for inhibitors of Vif-A3G interactions: Validation (AID 588379). Summed up: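 Yellow fluorescence (Ex 488, Em 500-530) of Vif-coexpressing HeLa A3G-eYFP cells, scanned by Acumen cytometer, reports blocked A3G degradation. Cells plated at 700/well overnight at 37 deg C before compound addition, then a further overnight compound incubation at 37 deg C.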
Background: Quantitative high-throughput screening tests each substance at several concentrations.

The target in experiment [6] is Luciferin 4-monooxygenase (Photinus pyralis) (UniProt P08659). Briefly: Biochemical firefly luciferase enzyme assay for NPC (AID 624030).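 Note: purified P. pyralis luciferase at 10 nM with luciferin and ATP substrate; series mostly up to about 59 µM; nearly all actives have a fitted effect of over 70% in size.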 Summed up: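 Direct inhibition of firefly luciferase enzyme (10 nM final, 50 mM Tris Acetate) assessed by luminescence within 5 minutes. Percent activity scaled between DMSO and PTC124 positive control, with concentration-effect curves classified by fit quality and response.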
Sequence of Luciferin 4-monooxygenase (Photinus pyralis) (P08659 whole entry, looked up): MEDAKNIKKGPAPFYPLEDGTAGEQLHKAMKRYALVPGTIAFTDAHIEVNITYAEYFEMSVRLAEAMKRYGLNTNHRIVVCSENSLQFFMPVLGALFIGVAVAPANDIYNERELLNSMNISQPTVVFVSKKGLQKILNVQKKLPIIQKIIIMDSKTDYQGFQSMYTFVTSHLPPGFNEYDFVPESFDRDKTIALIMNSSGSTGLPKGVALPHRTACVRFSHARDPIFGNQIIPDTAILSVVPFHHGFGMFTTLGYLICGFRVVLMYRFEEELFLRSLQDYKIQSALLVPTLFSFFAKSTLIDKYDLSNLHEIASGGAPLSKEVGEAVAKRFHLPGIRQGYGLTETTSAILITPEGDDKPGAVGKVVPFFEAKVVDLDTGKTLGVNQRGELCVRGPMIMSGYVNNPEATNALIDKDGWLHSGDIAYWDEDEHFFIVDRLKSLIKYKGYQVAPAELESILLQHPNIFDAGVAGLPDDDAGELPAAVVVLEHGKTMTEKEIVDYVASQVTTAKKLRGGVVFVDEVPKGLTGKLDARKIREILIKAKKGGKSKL

In experiment [7] the target is 3',5'-cyclic-AMP phosphodiesterase 4B (Homo sapiens) (UniProt Q07343). Briefly: qHTS Assay for Inhibitors of PDE-IV (AID 607; active = well fitted activation curve with a large enough effect in the main read-out, with a control signal flat, not every such curve was filed as active). The essentials:
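ACTOne HEK293 cells carry a modified cAMP-gated CNG channel and express endogenous PDE4; plated 1000 cells/well, compounds up to 22.9 uM final. Membrane-potential dye fluorescence (ex 535/em 590) was read; parental cells received 10 uM forskolin + 100 uM RO 20-1724.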

The target of experiment [8] is Cytochrome P450 2C9 (Homo sapiens) (UniProt P11712). The experiment is described as follows: qHTS Assay for Inhibitors and Substrates of Cytochrome P450 2C9 (AID 883). Note: nearly all actives have a fitted effect of over 60% in size. Note: potency is the fitted concentration of half-maximal effect. Summed up: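 Luminescent read-out of deoxyluciferin hydroxylation, normalized to 57uM sulphaphenazole (AC100). Reaction: 10nM enzyme, 100uM Luciferin-H (equal to KM), 25mM KPO4, 10 min compound preincubation, then 60 min with NADPH regeneration, both at 37C.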
Sequence of Cytochrome P450 2C9 (Homo sapiens) (P11712 whole entry, looked up): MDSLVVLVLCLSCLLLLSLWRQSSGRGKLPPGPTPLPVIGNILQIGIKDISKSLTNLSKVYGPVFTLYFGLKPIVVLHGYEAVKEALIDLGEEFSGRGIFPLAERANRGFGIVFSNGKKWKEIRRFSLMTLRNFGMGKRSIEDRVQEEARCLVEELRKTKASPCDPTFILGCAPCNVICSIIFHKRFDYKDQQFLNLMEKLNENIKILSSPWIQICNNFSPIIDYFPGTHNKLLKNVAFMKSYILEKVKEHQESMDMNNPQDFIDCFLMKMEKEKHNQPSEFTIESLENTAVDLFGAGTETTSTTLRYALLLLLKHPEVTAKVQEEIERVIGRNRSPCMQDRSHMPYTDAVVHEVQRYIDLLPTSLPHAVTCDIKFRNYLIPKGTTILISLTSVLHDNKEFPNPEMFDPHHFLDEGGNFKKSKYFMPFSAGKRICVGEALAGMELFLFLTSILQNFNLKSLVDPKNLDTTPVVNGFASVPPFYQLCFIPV

Experiment [9] concerns the target Cytochrome P450 3A4 (Homo sapiens) (UniProt P08684). The experiment is described as follows: qHTS Assay for Inhibitors and Substrates of Cytochrome P450 3A4 (AID 884). Note: potency is the fitted concentration of half-maximal effect; nearly all actives have a fitted effect of over 50% in size. The essentials: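 Luminescent readout of luciferin produced by CYP3A4 (20 nM) dealkylation of Luciferin-PPXE, 25 uM (its KM). NADPH-driven reaction ran 60 min at RT after 10 min compound preincubation; data scaled to 57 uM ketoconazole as 100% inhibition.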

The target is the same in experiment [10]. Briefly: qHTS Assay for Activators of Cytochrome P450 3A4 (AID 885). Note: nearly all actives have a fitted effect of over 65% in size. The essentials: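 CYP3A4 activity: Luciferin-PPXE O-dealkylation, 25uM substrate, 200mM KPO4, RT throughout. Read-out is luciferase luminescence; higher values reflect activation.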
Experiment [11] concerns the target Cytochrome P450 2C19 (Homo sapiens) (UniProt P33261). The experiment is described as follows: qHTS Assay for Inhibitors and Substrates of Cytochrome P450 2C19 (AID 899). Note: nearly all actives have a fitted effect of over 60% in size. Note: potency is the fitted concentration of half-maximal effect. The essentials:
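Luminescence readout of luciferin formed from 10uM Luciferin-H EGE (KM level) by 5 nM CYP2C19 in 50mM KPO4. 60 min NADPH-driven reaction at 37C after 10 min compound preincubation; data scaled to 57uM ketoconazole inhibition.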

Experiment [12] deals with Cytochrome P450 2D6 (Homo sapiens) (UniProt P10635). Briefly: qHTS Assay for Inhibitors and Substrates of Cytochrome P450 2D6 (AID 891). Note: nearly all actives have a fitted effect of over 60% in size. Note: potency is the fitted concentration of half-maximal effect. The essentials:
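Luminescent read-out of luciferin formed by 5 nM human CYP2D6 demethylating 30 uM Luciferin-ME EGE (Km level) over 60 min at room temperature after NADPH regeneration addition. Data normalized to full inhibition by 1.43 uM quinidine.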

Experiment [13] addresses Ubiquitin carboxyl-terminal hydrolase 1 (Homo sapiens) (UniProt O94782). Briefly: Inhibitors of USP1/UAF1: Pilot qHTS (AID 504865).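 Note: rhodamine fluorescence freed from ubiquitin-rhodamine substrate followed over time; top concentration of the series differs between compounds; nearly all actives have a fitted effect of over 35% in size.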 Summed up: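 1nM USP1/UAF1 + cpd, 15 min RT; start w/ Ub-Rho 150nM final; kinetic FL 480/540 nm, 6 reads q60 s. Buffer 50mM HEPES pH 7.8, 0.5mM EDTA, 1mM TCEP, 0.01% Tween-20, 0.1 mg/ml BSA.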

Sequence of Cytochrome P450 2C19 (Homo sapiens) (P33261 whole entry, looked up): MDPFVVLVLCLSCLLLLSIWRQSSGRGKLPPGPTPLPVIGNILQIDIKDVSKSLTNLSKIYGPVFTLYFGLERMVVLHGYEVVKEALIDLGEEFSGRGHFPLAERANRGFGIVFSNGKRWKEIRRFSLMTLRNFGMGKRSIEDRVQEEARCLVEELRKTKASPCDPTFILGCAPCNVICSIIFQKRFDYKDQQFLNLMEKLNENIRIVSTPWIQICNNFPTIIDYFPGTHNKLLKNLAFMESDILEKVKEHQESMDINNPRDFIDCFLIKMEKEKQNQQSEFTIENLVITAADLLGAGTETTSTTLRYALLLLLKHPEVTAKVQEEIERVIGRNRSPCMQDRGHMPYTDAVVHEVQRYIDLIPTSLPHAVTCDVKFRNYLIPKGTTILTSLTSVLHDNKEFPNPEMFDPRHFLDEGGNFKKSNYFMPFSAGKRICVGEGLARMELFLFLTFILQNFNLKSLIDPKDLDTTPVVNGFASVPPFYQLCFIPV
Sequence of Glucocorticoid receptor (Homo sapiens) (P04150 whole entry, looked up): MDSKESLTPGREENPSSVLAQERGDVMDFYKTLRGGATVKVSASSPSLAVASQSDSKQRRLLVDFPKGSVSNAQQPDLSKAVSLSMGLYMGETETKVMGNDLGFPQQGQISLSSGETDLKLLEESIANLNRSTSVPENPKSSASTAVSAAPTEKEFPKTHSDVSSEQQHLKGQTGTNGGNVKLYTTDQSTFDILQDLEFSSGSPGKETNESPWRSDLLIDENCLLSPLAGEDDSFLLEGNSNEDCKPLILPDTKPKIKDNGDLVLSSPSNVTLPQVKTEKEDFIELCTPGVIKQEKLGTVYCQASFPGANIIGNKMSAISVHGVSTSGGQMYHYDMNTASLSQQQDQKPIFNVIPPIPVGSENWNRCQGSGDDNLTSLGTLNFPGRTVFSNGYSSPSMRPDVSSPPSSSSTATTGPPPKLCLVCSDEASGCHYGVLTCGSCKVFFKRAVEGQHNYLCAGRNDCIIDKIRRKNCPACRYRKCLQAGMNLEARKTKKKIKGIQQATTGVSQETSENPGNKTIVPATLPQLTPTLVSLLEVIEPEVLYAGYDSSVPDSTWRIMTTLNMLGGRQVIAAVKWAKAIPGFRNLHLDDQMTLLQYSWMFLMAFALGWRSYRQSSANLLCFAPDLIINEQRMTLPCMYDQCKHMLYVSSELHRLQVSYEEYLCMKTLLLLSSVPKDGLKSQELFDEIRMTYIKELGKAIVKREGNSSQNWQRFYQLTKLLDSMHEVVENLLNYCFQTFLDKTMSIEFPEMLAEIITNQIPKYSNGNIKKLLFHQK
Sequence of DNA dC->dU-editing enzyme APOBEC-3G (Homo sapiens) (Q9HC16 whole entry, looked up): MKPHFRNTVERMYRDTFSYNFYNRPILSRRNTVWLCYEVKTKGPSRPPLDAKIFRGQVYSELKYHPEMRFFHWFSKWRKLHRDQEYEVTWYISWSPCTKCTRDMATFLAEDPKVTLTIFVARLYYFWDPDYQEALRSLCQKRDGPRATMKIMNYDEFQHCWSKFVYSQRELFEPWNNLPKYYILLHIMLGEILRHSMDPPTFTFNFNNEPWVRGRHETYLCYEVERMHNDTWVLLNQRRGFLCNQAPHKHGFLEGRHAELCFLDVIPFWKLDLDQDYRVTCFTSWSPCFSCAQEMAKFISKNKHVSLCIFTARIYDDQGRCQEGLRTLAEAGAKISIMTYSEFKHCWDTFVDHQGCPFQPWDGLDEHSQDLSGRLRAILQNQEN
Sequence of Cytochrome P450 1A2 (Homo sapiens) (P05177 whole entry, looked up): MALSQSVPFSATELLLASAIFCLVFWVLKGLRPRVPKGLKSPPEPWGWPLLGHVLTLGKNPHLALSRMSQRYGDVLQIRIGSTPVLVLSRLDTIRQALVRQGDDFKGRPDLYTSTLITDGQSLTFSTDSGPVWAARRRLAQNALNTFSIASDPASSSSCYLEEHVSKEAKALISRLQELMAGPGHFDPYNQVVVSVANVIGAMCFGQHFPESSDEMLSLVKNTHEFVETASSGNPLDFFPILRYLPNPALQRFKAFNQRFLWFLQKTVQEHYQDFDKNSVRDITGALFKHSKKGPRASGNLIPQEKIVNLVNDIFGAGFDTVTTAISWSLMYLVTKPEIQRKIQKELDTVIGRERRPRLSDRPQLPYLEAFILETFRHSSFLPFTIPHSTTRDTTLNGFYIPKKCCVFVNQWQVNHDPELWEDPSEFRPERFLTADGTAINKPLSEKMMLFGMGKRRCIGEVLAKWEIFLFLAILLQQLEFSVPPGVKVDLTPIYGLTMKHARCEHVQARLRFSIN
Sequence of 3',5'-cyclic-AMP phosphodiesterase 4B (Homo sapiens) (Q07343 whole entry, looked up): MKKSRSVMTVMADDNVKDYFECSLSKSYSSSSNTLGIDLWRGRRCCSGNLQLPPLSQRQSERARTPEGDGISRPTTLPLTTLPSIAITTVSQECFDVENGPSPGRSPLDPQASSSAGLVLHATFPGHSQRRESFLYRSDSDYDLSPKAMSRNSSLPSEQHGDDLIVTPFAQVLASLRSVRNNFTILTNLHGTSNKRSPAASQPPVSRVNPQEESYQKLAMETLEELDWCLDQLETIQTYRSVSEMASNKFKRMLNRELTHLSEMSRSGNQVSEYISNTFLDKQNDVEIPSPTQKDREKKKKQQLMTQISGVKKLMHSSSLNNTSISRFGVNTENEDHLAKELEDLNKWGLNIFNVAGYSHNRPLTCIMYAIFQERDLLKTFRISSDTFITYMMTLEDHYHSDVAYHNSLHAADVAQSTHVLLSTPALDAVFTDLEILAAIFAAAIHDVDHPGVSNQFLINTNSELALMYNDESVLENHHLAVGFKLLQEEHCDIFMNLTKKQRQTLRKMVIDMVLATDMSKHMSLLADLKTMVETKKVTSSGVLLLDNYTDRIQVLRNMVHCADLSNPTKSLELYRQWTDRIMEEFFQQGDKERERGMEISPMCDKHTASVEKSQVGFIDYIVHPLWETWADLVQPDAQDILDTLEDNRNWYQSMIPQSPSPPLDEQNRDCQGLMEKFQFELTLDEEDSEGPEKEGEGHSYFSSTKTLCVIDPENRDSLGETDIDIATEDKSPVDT
Sequence of Cytochrome P450 3A4 (Homo sapiens) (P08684 whole entry, looked up): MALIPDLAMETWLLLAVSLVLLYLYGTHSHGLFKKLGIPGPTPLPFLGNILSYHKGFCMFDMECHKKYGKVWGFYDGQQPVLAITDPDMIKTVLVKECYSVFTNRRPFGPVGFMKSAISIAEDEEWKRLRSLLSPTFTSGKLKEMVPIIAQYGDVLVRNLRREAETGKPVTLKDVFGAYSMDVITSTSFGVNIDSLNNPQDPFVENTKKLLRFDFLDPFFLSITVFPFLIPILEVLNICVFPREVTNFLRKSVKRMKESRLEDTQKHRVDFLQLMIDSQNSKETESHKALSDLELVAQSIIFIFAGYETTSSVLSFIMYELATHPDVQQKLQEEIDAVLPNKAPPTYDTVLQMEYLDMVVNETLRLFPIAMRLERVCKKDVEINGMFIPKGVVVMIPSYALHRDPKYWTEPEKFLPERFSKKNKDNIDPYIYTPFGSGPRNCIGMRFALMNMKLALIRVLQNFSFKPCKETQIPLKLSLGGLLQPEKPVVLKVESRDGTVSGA
Sequence of Cytochrome P450 2D6 (Homo sapiens) (P10635 whole entry, looked up): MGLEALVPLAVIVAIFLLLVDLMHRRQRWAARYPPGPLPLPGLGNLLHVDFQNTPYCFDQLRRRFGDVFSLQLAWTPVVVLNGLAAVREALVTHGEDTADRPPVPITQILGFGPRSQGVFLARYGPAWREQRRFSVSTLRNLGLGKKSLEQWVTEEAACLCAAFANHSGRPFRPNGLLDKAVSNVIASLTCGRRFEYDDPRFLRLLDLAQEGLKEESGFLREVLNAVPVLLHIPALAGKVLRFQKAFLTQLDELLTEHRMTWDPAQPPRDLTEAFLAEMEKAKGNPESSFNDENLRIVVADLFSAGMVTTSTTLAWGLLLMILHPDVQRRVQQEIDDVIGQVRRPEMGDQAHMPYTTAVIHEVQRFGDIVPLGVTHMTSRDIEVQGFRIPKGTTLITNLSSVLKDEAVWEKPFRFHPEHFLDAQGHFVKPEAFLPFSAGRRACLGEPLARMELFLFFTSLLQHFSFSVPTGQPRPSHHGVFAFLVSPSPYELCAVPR

Turning to `CC(C)OC(=O)c1cc2c(OC[C@@H](O)CNC(C)(C)C)cccc2[nH]1`, the Potency in [1] is 31.6 µM (active); in experiment [2], over 46 µM; in [3] it was over 46 µM. The Potency entry in [4] and in experiment [6] was “inactive” in each case. The call in [5] was inactive.
For the compound `COc1ccc2c(=O)cc(-c3ccc(O)cc3)oc2c1`, the Potency in [1] is 0.0794 µM (active); in experiment [2], over 46 µM; in experiment [3], over 46 µM; in experiment [8], 6.31 µM (active); in experiment [9], 3.16 µM (active); in experiment [11] it was 7.94 µM (active). In addition, the Potency entry in [4], in experiment [7] and in experiment [10] was “inactive” each time. Further, in experiment [5], the result was inactive.
Take `CN(CCc1ccc(Cl)c(Cl)c1)CCN1CCCCCC1`: the Potency in experiment [1] was 31.6 µM (active); in [2], over 46 µM; in experiment [3], over 46 µM; in experiment [12], 0.126 µM (active). The Potency result in experiment [4], in experiment [10] and in experiment [13] was “inactive” throughout. Moreover, the result in [5] was inactive.
As to `CC(=O)Oc1cc(OC(C)=O)c2c(=O)cc(-c3ccc(OC(C)=O)c(OC(C)=O)c3)oc2c1`, the Potency in [1] is 3.16 µM (active); in experiment [2], over 46 µM; in [3], over 46 µM; in experiment [4] it was 10 µM (active). The Potency result in experiment [7], in experiment [8], in experiment [10], in experiment [12] and in [11] was “inactive” in each case. Besides, in experiment [5], the compound was classed as inactive.
In the case of `CC[C@@H]1[C@H]2CCCCN3[C@@H]2[C@@H](C[C@H]3[C@@H]2C[C@H](C)C(=O)O2)[C@@H]2[C@H]1OC(=O)[C@H]2C`, the Potency in experiment [1] was 25.1 µM (active); in experiment [2], over 46 µM; in [3], over 46 µM. Also, the Potency result in [4], in experiment [7] and in experiment [8] was “inactive” in each case.
As for `OC[C@@H]1O[C@@H](n2cnc3c(NCc4ccco4)ncnc32)[C@H](O)[C@H]1O`, the Potency entry in experiment [1], in experiment [4], in experiment [7], in experiment [8] and in experiment [12] was “inactive” throughout. Also, the Potency in experiment [2] and in experiment [3] was over 46 µM in each case.
For `O=c1c(O)c(-c2ccc(O)cc2)oc2ccc(O)cc12`, the Potency was 0.2 µM (active) in experiment [1], over 46 µM in experiment [2] and over 46 µM in experiment [3]. Further, the Potency result in experiment [4], in experiment [7], in experiment [10], in [12] and in experiment [11] was “inactive” throughout. Further, in experiment [5], the result was inactive.
Consider `Cc1c(-c2ccccc2)oc2cc(O)ccc2c1=O`, for which the Potency in experiment [1] is 0.251 µM (active); in experiment [2], over 46 µM; in [3], over 46 µM; in experiment [8] it was 2.51 µM (active); in experiment [9], 15.8 µM (active); in experiment [11] it was 0.126 µM (active). In addition, the Potency result in experiment [10] and in experiment [12] was “inactive” throughout. For the same compound, in experiment [5], the compound was called inactive.
For the compound `C=C1CC[C@@H](O)C/C1=C/C=C1\CCC[C@]2(C)[C@@H]1CC[C@H]2[C@@H](C)/C=C\[C@@H](C)C(C)C`, the Potency result in experiment [1], in experiment [4] and in experiment [12] was “inactive” throughout. Also, the Potency is over 46 µM in experiment [2], over 46 µM in experiment [3], 20 µM (active) in experiment [8] and 20 µM (active) in experiment [11].
With `COc1ccc(-c2coc3ccc(O[C@@H]4O[C@@H](COC(C)=O)[C@@H](OC(C)=O)[C@@H](OC(C)=O)[C@H]4OC(C)=O)cc3c2=O)cc1`, the Potency result in experiment [1], in experiment [4], in [7], in experiment [12] and in [11] was “inactive” each time. The Potency in [2] and in experiment [3] was over 46 µM in each case.
Consider `Cc1ccc(C[C@H](Cc2nc3ccccc3[nH]2)c2nc3ccccc3[nH]2)cc1`, for which the Potency in [1] was 3.98 µM (active); in [2], over 46 µM; in experiment [3], over 46 µM; in experiment [8], 12.6 µM (active); in experiment [12], 0.0794 µM (active); in [11], 5.01 µM (active). Also, the Potency entry in experiment [4] and in experiment [7] was “inactive” in each case.
Consider `C[C@H](O)[C@H](O)[C@@H](O)c1cnc2nc(N)[nH]c(=O)c2n1`, for which the Potency result in [1], in experiment [4], in experiment [7], in experiment [8], in [12] and in [11] was “inactive” in each case. Besides, the Potency in experiment [2] and in experiment [3] was over 46 µM throughout.
On to `CCCCCCCCCCCCCCCCOC[C@@H](COCC(F)(F)F)OP(=O)(O)OCO`, for which the Potency entry in [1], in [4], in experiment [7] and in [12] was “inactive” throughout. Also, the Potency in experiment [2] and in experiment [3] was over 46 µM in each case.
For the compound `CC(=O)[C@H]1[C@H]2[C@H](C(=O)[C@@H]3OC[C@H]2O3)[C@@H]2c3ccccc3C=CN12`, the values for the Potency in experiment [1], in [2] and in experiment [3] were 31.6 µM (active), over 46 µM and over 46 µM, respectively. Also, the Potency result in experiment [4], in experiment [7] and in experiment [12] was “inactive” in each case.
For the compound `COc1ccc([C@@H]2CC(=O)c3c(O)cc(O[C@@H]4O[C@@H](CO[C@@H]5O[C@@H](C)[C@@H](O)[C@@H](O)[C@H]5O)[C@@H](O)[C@@H](O)[C@H]4O)cc3O2)cc1O`, the Potency entry in [1], in experiment [4], in [8], in experiment [12] and in experiment [11] was “inactive” in each case. For the same compound, the Potency in experiment [2] and in experiment [3] was over 46 µM each time.
With `CC1(C)[C@@H](O)CC[C@@]2(C)[C@H]1CC[C@]1(C)[C@H]2C(=O)C=C2[C@@H]3C[C@@](C)(C(=O)O)CC[C@]3(C)CC[C@@]21C`, the Potency entry in experiment [1], in experiment [4], in [7], in experiment [8], in experiment [12] and in experiment [11] was “inactive” throughout. In addition, the Potency in experiment [2] and in experiment [3] was over 46 µM in each case.
Turning to `COc1cc(-c2cc(=O)c3ccccc3o2)ccc1O`, the Potency in experiment [1] was 0.0794 µM (active); in [2] it was over 46 µM; in [3], over 46 µM; in experiment [8], 6.31 µM (active); in experiment [9], 15.8 µM (active); in experiment [12] it was 31.6 µM (active). In experiment [11], the Potency was 6.31 µM (active). Further, the Potency entry in experiment [7] and in experiment [10] was “inactive” in each case. The compound was called inactive in [5].
Turning to `CC(=O)O[C@@H]1CC[C@]2(C)[C@H]3CC[C@]4(C)[C@H](C[C@H]5CCCC[C@@]54C(C)=O)[C@@H]3CC(=O)[C@@]2(O)C1`, the Potency is 20 µM (active) in experiment [1], over 46 µM in [2] and over 46 µM in experiment [3]. Moreover, the Potency entry in experiment [4], in experiment [7] and in experiment [12] was “inactive” each time.

The values above are taken from PubChem BioAssay (NCATS).
